# SENP8 block-1 – SENP8 (human) protease inhibition | inhibition, % at 20 µM | recombinant SENP8, Nedd8 substrate fluorescence | hit rate 0.64% among 360,000 | AID 602440 | Q96LD8; in the data active means inhibition mostly above about 40%, no sharp cut-off; inactive means mostly below about 27%
# TRAIL sens C8 – caspase-8 TRAIL sensitization; NB7+C8 cells + TRAIL, ATPlite viability luminescence; hit rate 1% among 360,000; AID 624354; inhibition (viability loss, TRAIL sensitization), % at 10 µM;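 active means compounds causing at least 50% loss of cell viability in the single-dose screen, relative to plate controls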
# PPC-1+TRAIL kill – PPC-1 cancer cell killing with TRAIL present; PPC-1 cells + TRAIL, ATPLite viability luminescence; cell killing (% activity), % at 4 µM or 5 µM; hit rate 0.41% among 220,000; AID 1443;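 active means cell killing above 50% in the first pass at 4 µM, then a duplicate retest at 5 µM averaging 50% or more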;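 further: plate controls were cells with TRAIL plus DMSO for no effect and medium-only wells lacking cells for full effect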
# SENP6 block – inhibitors of human SENP6 protease | Q9GZR1 | inhibition, % at 10 µM | Recombinant SENP6 catalytic domain, aminoluciferin luminescence | hit rate 1.8% among 330,000;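 active means inhibition above about 50% at the single tested dose, limit read from the data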;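 further: plate controls were DMSO wells with enzyme for no effect and DMSO wells lacking enzyme for full effect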
# SENP8 block-2 – SENP8 protease inhibition; inhibition, % at 10 µM; AID 2540; Q96LD8; purified SENP8, Z-RLRGG-aminoluciferin cleavage, luminescence; hit rate 1.2% among 330,000; in the data active means inhibition above about 50%
# SENP7 inh – inhibitors of human SENP7 protease | recombinant SENP7, Z-RLRGG-aminoluciferin luminescence, 40 min | inhibition, % at 5 µM | Q9BQF6 | hit rate 1.5% among 330,000;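 active means inhibition above about 50% at the single test dose, limit read from the data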;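 further: plate controls were DMSO with enzyme for no effect and no enzyme buffer wells for full effect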
# Target sequence (Q9BQF6 706-1050 limits assumed): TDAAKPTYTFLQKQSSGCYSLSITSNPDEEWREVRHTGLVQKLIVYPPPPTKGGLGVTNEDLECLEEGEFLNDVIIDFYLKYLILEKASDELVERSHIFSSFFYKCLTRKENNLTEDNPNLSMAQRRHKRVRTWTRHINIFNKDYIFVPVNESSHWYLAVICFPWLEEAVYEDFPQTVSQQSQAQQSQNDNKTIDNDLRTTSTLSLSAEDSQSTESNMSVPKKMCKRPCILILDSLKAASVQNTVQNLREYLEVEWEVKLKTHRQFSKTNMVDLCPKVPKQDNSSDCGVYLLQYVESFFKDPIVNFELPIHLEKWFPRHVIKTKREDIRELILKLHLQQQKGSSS
# SENP8 conf – confirmation of human SENP8 protease inhibitors | inhibition, % at 12.5 µM | Recombinant SENP8, Z-RLRGG-aminoluciferin luminescence, 60 min | hit rate 40% among 6,200 | shares compounds with SENP7 inh;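 active means mean inhibition across replicates above about 50%, limit read from the data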
# SENP6 conf – human SENP6 inhibition, confirmed; shares compounds with SENP7 inh; recombinant SENP6, Z-RLRGG-aminoluciferin luminescence; inhibition, % at 12.5 µM; hit rate 58% among 6,200; AID 488915
# SENP7 conf – confirmation of human SENP7 protease inhibitors; shares compounds with SENP7 inh; recombinant SENP7, Z-RLRGG-aminoluciferin luminescence, 40 min; inhibition, % at 12.5 µM; hit rate 69% among 6,200; AID 488917
# Casp3 SENP sel – caspase-3 inhibition (SENP selectivity assay); shares compounds with SENP7 inh; purified caspase-3, Z-DEVD-aminoluciferin luminescence, 60 min; inhibition, % at 12.5 µM; hit rate 60% among 6,200;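 active means mean inhibition above about 50%, limit read from the data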;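 further: plate controls were enzyme with DMSO for no effect and wells without caspase-3 for full effect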
# Target sequence (P42574 28-227 limits assumed): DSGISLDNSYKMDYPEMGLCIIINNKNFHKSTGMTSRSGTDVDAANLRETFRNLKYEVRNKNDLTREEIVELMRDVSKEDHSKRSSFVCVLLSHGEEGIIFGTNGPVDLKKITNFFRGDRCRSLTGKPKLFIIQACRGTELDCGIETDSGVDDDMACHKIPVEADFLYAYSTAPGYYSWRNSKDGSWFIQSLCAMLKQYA
# SENP luc ctr – luminescence interference (SENP counter-screen). shares compounds with SENP7 inh. hit rate 39% among 6,200. inhibition, % at 12.5 µM. Pre-incubated SENP8/Z-RLRGG-aminoluciferin, luciferase luminescence interference;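 active means mean inhibition above about 50% when retested at one dose, limit read from the data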;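 further: plate controls were DMSO wells with completed reaction for no effect and substrate without enzyme for full effect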
# The depositor's hits bear a star; nt = no result given. Only some compounds are listed: those with a hit (about 3% of all), similar ones and a draw of the others.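 How the source made its calls, unless noted: active means mean inhibition above about 50% in the one-dose retest (limit read from the data); inactive means the rest.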
SMILES,SENP8 block-1,TRAIL sens C8,PPC-1+TRAIL kill,SENP6 block,SENP8 block-2,SENP7 inh,SENP8 conf,SENP6 conf,SENP7 conf,Casp3 SENP sel,SENP luc ctr
c1ccc(COc2ccc(OCCCn3cncn3)cc2)cc1,24.5,29.5,32.1,73.4*,51.5*,77.1*,74.5*,73.3*,89.0*,77.2*,74.3*
CCOc1ccc(CN(CC)C(=O)Cc2c[nH]c3ccccc23)cc1OC,16.6,2.1,nt,5.6,10.8,-2.7,nt,nt,nt,nt,nt
Cc1ccc2c(CN3CCN(S(=O)(=O)/C=C/c4ccccc4)CC3)cc(=O)oc2c1,5.0,0.3,21.7,-9.7,6.8,3.6,nt,nt,nt,nt,nt
O=C(CCCN1C(=O)/C(=C\c2ccccc2)SC1=S)Nc1ccc(C(=O)O)cc1,10.0,9.8,nt,82.1*,65.8*,22.8,9.5,5.5,12.3,5.3,13.1
COc1ccc(C(=O)Nc2cc(OC)nc(OC)n2)cc1,31.5,44.7,39.7,87.1*,73.9*,82.8*,83.2*,83.1*,97.2*,92.1*,84.0*
NC(=O)COc1ccc2cc(-c3ccccc3)c(=O)oc2c1,-414.6,-6.0,nt,-7.9,-18.7,5.2,nt,nt,nt,nt,nt
O=C(COC(=O)c1ccccc1[N+](=O)[O-])c1ccc(C2CCCCC2)cc1,12.4,3.9,25.2,89.5*,88.8*,97.5*,12.0,77.1*,51.8*,79.0*,15.6
CCOC(=O)c1oc2cccc(O)c2c1C,-47.5,-1.0,21.9,-13.1,50.4*,63.0*,2.0,59.3*,82.5*,59.2*,64.9*
N#C/C(=C\c1cccs1)C(=O)Nc1ccccn1,18.2,20.2,-6.1,59.4*,24.3,63.6*,40.4,49.7,83.2*,71.1*,21.6
Cc1ccc(OCc2ccc(C(=O)O)o2)cc1C,26.0,-10.7,nt,88.2*,84.5*,81.7*,3.5,92.9*,101.0*,40.8,92.8*
O=C(O)CC1(CC(=O)N2CCOCC2)CCCC1,2.4,-9.1,nt,-12.4,7.7,-5.7,nt,nt,nt,nt,nt
Cc1csc(NC(=O)c2cccs2)n1,2.6,13.7,-1.5,17.4,2.5,31.4,nt,nt,nt,nt,nt
O=C(c1ccccc1)c1ccc(Cn2cc(-c3ccccc3)nn2)cc1,13.2,12.9,nt,61.3*,57.8*,51.7*,51.5*,64.9*,83.0*,31.2,16.9
Cc1ccsc1C(=O)OCc1nnc(-c2ccccc2)o1,12.4,-2.9,nt,59.4*,52.1*,59.5*,57.1*,54.7*,75.5*,55.5*,50.2*
Cc1ccc(C(=O)Nc2nnc(-c3ccco3)o2)cc1,27.5,33.9,-2.6,44.4,-5.5,44.4,nt,nt,nt,nt,nt
Cc1cccc(NC(=O)CSCC(=O)Nc2cccc(S(=O)(=O)N3CCCCCC3)c2)c1,7.8,-13.0,nt,-4.1,-3.1,-0.1,nt,nt,nt,nt,nt
Cc1cc(C=C2C(=O)c3ccccc3C2=O)c(C)n1C,18.3,15.1,-21.3,66.2*,56.5*,2.9,9.7,36.6,71.9*,37.1,7.4
Cc1csc(NC(=O)c2ccc3c(c2)OCO3)n1,-18.6,0.4,nt,85.2*,74.8*,85.7*,43.0,79.6*,96.1*,89.7*,82.1*
S=C(NCCCN1CCN(CCCNC(=S)NC2CCCCC2)CC1)NC1CCCCC1,8.6,-0.2,nt,nt,nt,nt,nt,nt,nt,nt,nt
Cc1c(C(=O)c2ccc(F)cc2F)c2ccccn2c1CCC#N,-4.5,-10.5,nt,58.2*,42.3,26.1,10.8,9.0,-4.3,3.8,-0.6
COc1ccc2nc(C)cc(SCC(=O)N/N=C/c3ccccc3)c2c1,-12.3,1.8,26.5,0.1,0.5,4.2,nt,nt,nt,nt,nt
COc1cccc(/C(C)=N/NC(=O)Cc2c(C)[nH][nH]c2=O)c1,12.1,-2.5,4.6,-3.4,-2.3,-1.7,nt,nt,nt,nt,nt
Cc1ccc(C2CC(c3ccco3)n3ncnc3N2)cc1 (centres undefined),-16.6,-5.8,28.3,-6.2,-2.9,-6.0,nt,nt,nt,nt,nt
CCc1cc(C(=O)NNC(=S)Nc2ccccc2C)cs1,13.1,23.8,28.4,59.9*,35.5,28.0,32.6,30.0,19.0,13.7,38.4
CC[n+]1c(/C=C/N(C)c2ccccc2)oc2ccc(Cl)cc21,1.9,20.0,6.8,4.1,9.8,3.4,nt,nt,nt,nt,nt
SMILES,SENP8 block-1,TRAIL sens C8,PPC-1+TRAIL kill,SENP6 block,SENP8 block-2,SENP7 inh,SENP8 conf,SENP6 conf,SENP7 conf,Casp3 SENP sel,SENP luc ctr
Cc1cc2cc(OCc3ccccc3)ccc2n1C,13.1,-0.7,nt,50.4*,-32.4,19.1,-4.0,-6.7,-6.2,-0.3,-0.4
CCOC(=O)C1(C)CCN1C(=O)c1ccc(OC)c(OC)c1 (centres undefined),8.7,-12.8,nt,nt,nt,nt,nt,nt,nt,nt,nt
c1ccc(Nc2nc3ccccc3o2)cc1,10.5,36.0,27.8,96.7*,89.8*,96.8*,10.4,96.8*,-1.1,92.6*,94.3*
O=C(COc1ccc(Cl)cc1)NCc1ccncc1,8.8,-3.6,-1.8,17.7,4.8,-6.8,nt,nt,nt,nt,nt
Cc1cnc(C(=O)OCC(=O)Nc2ccccc2-c2ccccc2)cn1,19.1,0.8,nt,-8.9,-9.5,-9.4,nt,nt,nt,nt,nt
O=[N+]([O-])c1ccc(C=Nc2cccc3ccccc23)s1,-394.0,10.7,11.5,58.1*,47.4,41.1,4.7,1.7,-5.2,-5.2,-3.7
Cc1ccccc1-c1cc(C(=O)Nc2sc(C)c(C)c2C(N)=O)c2ccccc2n1,-21.1,39.5,26.7,9.3,-3.5,5.9,nt,nt,nt,nt,nt
Cc1ccc(-n2ncc3c2ncn2c(C)nnc32)cc1C,-246.2,31.6,34.6,53.7*,46.9,-8.9,49.8,44.7,72.8*,75.5*,12.9
Cc1cccc(C(=O)Nc2sc3c(c2C(=O)O)CCCC3)c1,-83.2,18.8,nt,92.8*,93.1*,69.6*,97.2*,98.1*,102.1*,94.6*,78.8*
Cc1nc2nc(-c3ccccc3)cc(=O)n2[nH]1,2.8,31.5,33.5,3.1,36.3,55.3*,56.7*,51.5*,83.5*,85.4*,65.6*
c1cc2nnnn2nc1N1CCCCC1,4.8,-8.9,1.4,0.8,4.7,58.3*,8.1,6.1,-2.7,-6.4,-7.5
CC(C)Cn1c(N)c(-c2nc(C(C)C)c(C(=O)c3ccccc3F)s2)c(=O)n(C)c1=O,nt,nt,10.5,-10.9,0.6,4.6,nt,nt,nt,nt,nt

# Bioassay records: PubChem BioAssay, Sanford-Burnham Center for Chemical Genomics
